Experimental data taken from the supplement of paper PMC7801607.

Legend:
[1] = test system: CHO; assay: % viability of CHO cells (MTT); higher = less toxic; conditions: 48 h
In short: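 CHO cells were plated at 10^6 cells/well in 200 µL and allowed to attach overnight. Fresh medium with compound at 2 or 20 µM then replaced the old medium for 48 h. Percent viability, relative to untreated cells, came from a colorimetric tetrazolium (MTT) readout.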

[2] = test system: HepG2-A16-CD81; assay: % inhibition of HepG2 viability (CellTiter-Glo); higher = more toxic; conditions: 5 µM
[3] = test system: Plasmodium falciparum NF54 stage IV/V gametocytes; assay: % inhibition of gametocyte viability (PrestoBlue); higher = more inhibition; conditions: 48 h
In short: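 In a single run, percent inhibition of gametocyte viability was calculated relative to vehicle and kill controls. The wells held 100 µL of Stage IV/V NF54 gametocytes at 2% gametocytaemia and 5% haematocrit, with compound at 1 or 5 µM. Plates stood at 37 °C in hypoxic conditions for 48 h. After that, 10 µL PrestoBlue was added for 2 h, and 70 µL of supernatant was transferred for fluorescence reading at 612 nm.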

[4] = test system: Plasmodium falciparum NF54 asexual blood stage; assay: % inhibition of asexual blood stage proliferation (pLDH); higher = more inhibition; conditions: 72 h
In short: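 Percent inhibition of asexual proliferation, normalised to controls, was determined in a screen repeated on two separate occasions. Plasmodium falciparum NF54 ring-stage cultures (1% haematocrit, 2% parasitaemia) received compound at 2 or 20 µM and were incubated for 72 h at 37 °C under 4% CO2, 3% O2 and 93% N2. A colorimetric parasite lactate dehydrogenase readout at 620 nm gave survival.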

[5] = test system: Plasmodium falciparum NF54 stage IV/V gametocytes; assay: % inhibition of gametocyte viability (ATP bioluminescence); higher = more inhibition; conditions: 24 h
In short: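 Enriched stage IV/V NF54 gametocytes were exposed to compound at 1 or 5 µM for 24 h at 37 °C in 96-well plates. Percent inhibition of gametocyte viability was derived from a bioluminescent ATP readout, normalised to controls within a single run.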

[6] = test system: Plasmodium falciparum NF54 stage IV/V gametocytes; assay: % inhibition of gametocyte viability (luciferase reporter); higher = more inhibition; conditions: 48 h
In short: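 Stage IV/V gametocytes of the NF54-Pfs16-GFP-Luc line (2% gametocytaemia, 2% haematocrit) were exposed to compound at 1 or 5 µM. Incubation was 48 h at 37 °C, stationary and hypoxic. Luminescence was read on 30 µL lysate plus 30 µL Promega luciferin substrate on a GloMax-Multi+ reader with 10 s integration. Percent inhibition was normalised to DMSO and kill controls from a single run.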

[7] = test system: Plasmodium berghei ANKA liver stage in HepG2-A16-CD81; assay: % inhibition of liver stage parasite viability (luciferase); higher = more inhibition; conditions: 5 µM; 48 h
Experimental: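 Single-concentration screen of the MMV Pandemic Response Box. P. falciparum NF54 asexual blood stages: pLDH assay, 72 h at 37 °C, 2 and 20 µM, n=2. Stage IV/V gametocytes (NF54): luciferase reporter (NF54-Pfs16-GFP-Luc, 48 h), ATP bioluminescence (24 h) and PrestoBlue (48 h) at 1 and 5 µM, n=1. P. berghei liver stage (luciferase in HepG2-A16-CD81, 48 h post infection) at 5 µM, n=4. All normalised to DMSO and kill controls as % inhibition.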
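Throughout, for % inhibition of HepG2 viability (CellTiter-Glo): HepG2-A16-CD81 hepatoma cells plated as in the liver-stage assay but without sporozoites, with DMSO wells as negative and 25 µM puromycin as positive control.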

SMILES	% viability of CHO cells ([1]; 2 µM) [%]	% viability of CHO cells ([1]; 20 µM) [%]	% inhibition of HepG2 viability [2] [%]	% inhibition of gametocyte viability ([3]; 1 µM) [%]	% inhibition of gametocyte viability ([3]; 5 µM) [%]	% inhibition of asexual blood stage proliferation ([4]; 2 µM) [%]	% inhibition of asexual blood stage proliferation ([4]; 20 µM) [%]	% inhibition of gametocyte viability ([5]; 1 µM) [%]	% inhibition of gametocyte viability ([5]; 5 µM) [%]	% inhibition of gametocyte viability ([6]; 1 µM) [%]	% inhibition of gametocyte viability ([6]; 5 µM) [%]	% inhibition of liver stage parasite viability [7] [%]
CCc1nc2ccccn2c1C(=O)NCc1ccccc1	123	58.5	6.82	< 0	< 0	6.85	18.2	< 0	< 0	< 0	8.65	25.4
CC[C@H](NC(=O)[C@H](C)NC)C(=O)N1C[C@@H](O)C[C@H]1Cc1c(-c2[nH]c3cc(F)ccc3c2C[C@@H]2C[C@H](O)CN2C(=O)[C@H](CC)NC(=O)[C@H](C)NC)[nH]c2cc(F)ccc12	102	117	15	5.89	54.9	75.7	83.1	28.6	76.9	17	56	37.5
CC1(C)Cc2c(C#N)c(SCCc3ccccc3)nc(N3CCOCC3)c2CO1	112	112	-1.4	9.17	45.1	17.3	89.2	< 0	< 0	< 0	3.41	18.8
CC(C)(C)c1cc(CCC(=O)N2CCC2)cc(C(C)(C)C)c1O	94.2	74.4	0.292	< 0	< 0	4.95	69.6	< 0	< 0	< 0	< 0	21.9
COc1ccc(-n2cnc3cc(NCc4ccco4)ccc32)cc1	93.6	94.6	1.83	< 0	< 0	29.7	44.9	2.7	< 0	< 0	< 0	-16.1
Oc1ccc(NCc2ccccc2OCc2ccccc2)cc1	97.9	103	-1.04	< 0	< 0	18.6	95	< 0	< 0	< 0	< 0	25.2
Cc1nc2ccc(Cl)cc2c(-c2ccccc2)c1CC(=O)O	121	61.2	6.38	< 0	< 0	37.6	40.5	< 0	< 0	7.85	13.3	24.5
C[C@H](NC(=O)C(=O)Nc1ccccc1C(C)(C)C)C(=O)N[C@@H](CC(=O)O)C(=O)COc1c(F)c(F)cc(F)c1F	113	63.6	0.382	< 0	< 0	31.7	46.9	< 0	< 0	1.5	2.48	5.8
COc1cc(Cc2cc(N)nc(N)n2)cc(OC)c1OC	107	103	4.91	< 0	< 0	43.4	50.8	< 0	< 0	< 0	< 0	81.6
O=S(=O)(NCB(O)O)c1ccc(-c2nnn[nH]2)cc1C(F)(F)F	86.3	66.1	3.27	18	9.79	29.1	28.6	< 0	< 0	1.13	3.64	29.3
CC[C@@]1(O)C(=O)OCc2c1cc1n(c2=O)Cc2cc3c([N+](=O)[O-])cccc3nc2-1	128	99.3	65.7	< 0	< 0	10.9	66.6	5.04	< 0	< 0	< 0	62.8
